Assay results taken from ChEMBL document CHEMBL1961873, “Compounds: GSK PKIS; Assays: Nanosyn kinase panel” (2012).

What was measured:
[1] = biological target: RAF proto-oncogene serine/threonine-protein kinase (Homo sapiens) (UniProt P04049); conditions: at 1 µM;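 note: values are the mean percent inhibition of CRAF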
[2] = biological target: T1, Interleukin-1 receptor-associated kinase 4 (Homo sapiens) (UniProt Q9NWZ3); conditions: at 0.1 µM
T1 sequence (whole entry): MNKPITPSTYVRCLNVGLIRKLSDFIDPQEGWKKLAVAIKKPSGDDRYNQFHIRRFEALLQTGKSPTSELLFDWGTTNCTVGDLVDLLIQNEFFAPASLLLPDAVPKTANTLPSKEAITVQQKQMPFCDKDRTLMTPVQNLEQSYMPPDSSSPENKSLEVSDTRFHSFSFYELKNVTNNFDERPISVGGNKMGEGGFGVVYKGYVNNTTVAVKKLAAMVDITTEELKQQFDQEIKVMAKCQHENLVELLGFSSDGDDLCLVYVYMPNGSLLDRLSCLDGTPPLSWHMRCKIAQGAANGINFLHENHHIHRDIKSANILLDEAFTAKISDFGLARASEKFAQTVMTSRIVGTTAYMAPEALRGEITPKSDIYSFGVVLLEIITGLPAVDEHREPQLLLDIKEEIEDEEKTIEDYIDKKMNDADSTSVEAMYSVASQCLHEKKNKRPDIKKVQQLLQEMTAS

[3] = biological target: T1, Interleukin-1 receptor-associated kinase 4 (Homo sapiens); conditions: at 1 µM
[4] = biological target: Leucine-rich repeat serine/threonine-protein kinase 2 (Homo sapiens) (UniProt Q5S007); conditions: at 0.1 µM
[5] = biological target: Leucine-rich repeat serine/threonine-protein kinase 2 (Homo sapiens) (UniProt Q5S007); conditions: at 1 µM
[6] = test system: Leucine-rich repeat serine/threonine-protein kinase 2 (Homo sapiens), Q5S007 [G2019S]; conditions: at 0.1 µM
[7] = test system: Leucine-rich repeat serine/threonine-protein kinase 2 (Homo sapiens), Q5S007 [G2019S]; conditions: at 1 µM

Chain of Leucine-rich repeat serine/threonine-protein kinase 2 (Homo sapiens) (Q5S007 whole entry): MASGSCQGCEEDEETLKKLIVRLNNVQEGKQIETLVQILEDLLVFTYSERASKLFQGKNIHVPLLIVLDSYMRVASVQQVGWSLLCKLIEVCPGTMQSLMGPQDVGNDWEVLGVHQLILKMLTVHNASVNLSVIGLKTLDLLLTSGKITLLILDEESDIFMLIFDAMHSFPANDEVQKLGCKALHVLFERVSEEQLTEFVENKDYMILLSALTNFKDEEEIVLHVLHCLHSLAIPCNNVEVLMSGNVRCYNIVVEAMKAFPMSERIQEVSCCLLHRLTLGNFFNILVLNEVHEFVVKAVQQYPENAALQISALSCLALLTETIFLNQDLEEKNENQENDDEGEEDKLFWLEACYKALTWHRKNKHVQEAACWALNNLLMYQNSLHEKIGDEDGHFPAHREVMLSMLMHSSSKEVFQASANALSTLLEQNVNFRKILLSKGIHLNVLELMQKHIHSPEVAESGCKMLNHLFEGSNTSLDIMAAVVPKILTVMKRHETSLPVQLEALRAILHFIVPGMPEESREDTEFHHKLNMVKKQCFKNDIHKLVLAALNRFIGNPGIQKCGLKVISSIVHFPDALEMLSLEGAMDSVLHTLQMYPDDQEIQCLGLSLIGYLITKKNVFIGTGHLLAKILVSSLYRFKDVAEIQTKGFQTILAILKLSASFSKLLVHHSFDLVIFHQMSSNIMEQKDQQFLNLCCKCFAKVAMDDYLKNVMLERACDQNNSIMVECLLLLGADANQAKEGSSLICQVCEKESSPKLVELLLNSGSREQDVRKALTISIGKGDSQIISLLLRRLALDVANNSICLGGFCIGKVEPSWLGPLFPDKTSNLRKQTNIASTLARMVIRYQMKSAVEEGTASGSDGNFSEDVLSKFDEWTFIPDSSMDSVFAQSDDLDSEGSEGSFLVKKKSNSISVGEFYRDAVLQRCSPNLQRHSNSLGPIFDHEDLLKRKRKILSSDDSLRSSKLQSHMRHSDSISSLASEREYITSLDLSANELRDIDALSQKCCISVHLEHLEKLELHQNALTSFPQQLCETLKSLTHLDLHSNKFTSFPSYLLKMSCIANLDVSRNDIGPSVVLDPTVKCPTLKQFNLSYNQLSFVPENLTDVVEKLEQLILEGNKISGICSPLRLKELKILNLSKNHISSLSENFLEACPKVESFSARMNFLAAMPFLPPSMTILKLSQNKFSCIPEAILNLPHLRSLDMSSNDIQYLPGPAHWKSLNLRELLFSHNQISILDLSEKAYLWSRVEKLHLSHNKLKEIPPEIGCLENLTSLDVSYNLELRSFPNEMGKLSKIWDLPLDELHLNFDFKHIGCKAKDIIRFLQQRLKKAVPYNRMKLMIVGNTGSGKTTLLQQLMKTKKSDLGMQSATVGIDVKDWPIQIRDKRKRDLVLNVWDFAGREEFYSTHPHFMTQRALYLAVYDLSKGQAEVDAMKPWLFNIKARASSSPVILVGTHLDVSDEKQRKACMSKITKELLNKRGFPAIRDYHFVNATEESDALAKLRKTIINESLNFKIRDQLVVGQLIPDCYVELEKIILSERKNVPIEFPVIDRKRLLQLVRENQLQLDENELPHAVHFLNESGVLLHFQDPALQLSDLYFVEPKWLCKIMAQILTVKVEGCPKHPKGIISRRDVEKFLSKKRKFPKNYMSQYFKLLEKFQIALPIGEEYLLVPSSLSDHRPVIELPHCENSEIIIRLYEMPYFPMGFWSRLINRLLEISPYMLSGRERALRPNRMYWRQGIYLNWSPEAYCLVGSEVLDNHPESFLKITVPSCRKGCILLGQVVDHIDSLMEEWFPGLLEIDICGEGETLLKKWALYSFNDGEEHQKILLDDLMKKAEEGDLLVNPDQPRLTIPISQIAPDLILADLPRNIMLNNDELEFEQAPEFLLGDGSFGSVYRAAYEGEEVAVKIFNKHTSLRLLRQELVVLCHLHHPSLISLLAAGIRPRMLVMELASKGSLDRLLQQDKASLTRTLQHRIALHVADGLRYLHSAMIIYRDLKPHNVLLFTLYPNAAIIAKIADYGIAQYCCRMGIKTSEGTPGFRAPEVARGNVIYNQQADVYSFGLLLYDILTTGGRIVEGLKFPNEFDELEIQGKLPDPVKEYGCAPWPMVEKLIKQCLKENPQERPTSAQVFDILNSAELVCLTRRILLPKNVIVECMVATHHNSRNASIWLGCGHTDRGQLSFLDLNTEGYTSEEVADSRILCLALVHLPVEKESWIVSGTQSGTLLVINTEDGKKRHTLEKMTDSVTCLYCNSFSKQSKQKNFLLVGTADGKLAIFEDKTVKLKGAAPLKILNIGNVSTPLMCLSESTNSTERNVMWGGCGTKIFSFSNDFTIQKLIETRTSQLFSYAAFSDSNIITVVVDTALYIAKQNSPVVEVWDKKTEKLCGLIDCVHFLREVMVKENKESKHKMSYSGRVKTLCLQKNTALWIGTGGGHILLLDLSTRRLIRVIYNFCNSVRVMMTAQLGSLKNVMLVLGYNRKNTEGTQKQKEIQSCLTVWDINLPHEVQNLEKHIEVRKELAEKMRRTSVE
Chain of Leucine-rich repeat serine/threonine-protein kinase 2 (Homo sapiens), Q5S007 [G2019S] (Q5S007 whole entry G2019S): as the sequence (Q5S007 whole entry) above, with G2019S counted along it
Chain of RAF proto-oncogene serine/threonine-protein kinase (Homo sapiens) (P04049 whole entry): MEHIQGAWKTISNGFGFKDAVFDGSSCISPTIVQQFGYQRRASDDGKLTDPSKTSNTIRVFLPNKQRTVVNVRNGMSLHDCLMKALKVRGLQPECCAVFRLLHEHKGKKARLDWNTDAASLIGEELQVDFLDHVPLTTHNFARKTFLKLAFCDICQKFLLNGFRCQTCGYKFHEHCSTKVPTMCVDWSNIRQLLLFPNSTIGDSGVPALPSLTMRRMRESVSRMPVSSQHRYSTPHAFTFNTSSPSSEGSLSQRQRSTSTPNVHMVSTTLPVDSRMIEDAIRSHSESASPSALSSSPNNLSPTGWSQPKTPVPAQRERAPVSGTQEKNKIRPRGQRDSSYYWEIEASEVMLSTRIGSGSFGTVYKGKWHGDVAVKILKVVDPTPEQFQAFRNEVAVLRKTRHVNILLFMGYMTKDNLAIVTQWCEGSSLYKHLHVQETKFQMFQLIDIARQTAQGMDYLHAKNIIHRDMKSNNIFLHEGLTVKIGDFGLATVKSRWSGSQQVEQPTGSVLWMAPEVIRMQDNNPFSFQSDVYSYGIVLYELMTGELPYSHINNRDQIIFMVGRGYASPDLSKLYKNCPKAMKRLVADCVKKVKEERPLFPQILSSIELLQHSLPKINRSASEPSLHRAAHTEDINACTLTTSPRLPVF

Row | SMILES | inhibition [1] | inhibition [2] | inhibition [3] | inhibition [4] | inhibition [5] | inhibition [6] | inhibition [7]
1 | COc1ccc2cc(-c3c(-c4ccncc4)nc(-c4ccc([S+](C)[O-])cc4)n3C)ccc2c1 (centres undefined) | 9.73% | 3.57% | 1.12% | 2.6% | 4.23% | 3.37% | 5.02%
2 | COc1cc(C=NNc2ncnc3c2cnn3-c2ccccc2)ccc1O | -6.14% | -2.02% | 3.98% | 7.59% | 22.3% | 7.59% | 40.8%
3 | Cc1nnc(-c2ccc(C)c(-c3ccc(C(=O)Nc4cccc(C#N)c4)cc3)c2)o1 | -9.42% | 4.13% | 0.84% | 0.06% | 0.83% | 2.49% | 7.62%
4 | COc1ccc(-c2coc3ncnc(N)c23)cc1 | 4.1% | 0.41% | 1.48% | 3.62% | 6.4% | 4.35% | 7.19%
5 | COc1cc(C)c(NC(=O)CN(C)C)cc1Nc1nc(Nc2cccc(F)c2C(N)=O)c2cc[nH]c2n1 | -0.14% | -2.25% | 2% | 91.2% | 90.2% | 83.5% | 88.7%
6 | COC(=O)Nc1nc2cc(Oc3ccc(NC(=O)Nc4cccc(C(=O)O)c4)cc3)ccc2[nH]1 | 0.7% | 1.45% | 0.26% | -4.47% | 4.49% | -2.68% | 3.07%
7 | O=C1NC(=O)C(c2cccc(Cl)c2)=C1Nc1ccc(O)c(Cl)c1 | 3.11% | 2.97% | 0.96% | 4.5% | 18.4% | 4.28% | 30%
8 | Fc1cccc(COc2ccc(Nc3ncnc4sc(-c5cccs5)cc34)cc2Cl)c1 | -2.15% | 0.39% | 1.34% | 1.83% | 4.84% | 3.4% | 6.24%
9 | CCn1c(-c2nonc2N)nc2ccncc21 | 14% | 2.09% | 0.65% | 1.49% | 2.85% | 1.49% | 6.2%
10 | CS(=O)(=O)Nc1ccc(N/C=C2\C(=O)Nc3ccccc32)cc1 | -2.68% | -0.49% | -0.15% | 1.31% | 18.1% | 5.01% | 31.3%
11 | CC(C)=Cc1cccc2c1/C(=N/Nc1ccc(S(N)(=O)=O)cc1)C(=O)N2 | -1.14% | -0.76% | 0.79% | 14.9% | 65.4% | 17.7% | 60.9%
12 | Fc1cccc(COc2ccc(Nc3ncnc4cc(-c5ccc[nH]5)sc34)cc2Cl)c1 | 1.43% | 7.16% | 1.69% | -4.42% | -3.46% | -1.54% | 0.39%
13 | O=C(Nc1n[nH]c2nc(-c3ccco3)c(Br)cc12)C1CC1 | 2.37% | 5.57% | 1.08% | 2.41% | 2.93% | 2.74% | 6.98%
14 | CCc1cccc(NC(=O)Nc2ccc(Oc3ccc4nc(NC(=O)OC)[nH]c4c3)cc2)c1 | 4.58% | 0.53% | 1.04% | 9.23% | 8.78% | 5.51% | 8.2%
15 | CS(=O)(=O)CCNCc1ccc(-c2ccc3ncnc(Nc4ccc(OCc5cccc(F)c5)c(C(F)(F)F)c4)c3c2)o1 | 12.1% | 4.38% | 1.89% | 0.82% | 1.68% | 3.39% | 2.93%
16 | COc1cc2c(cc1Nc1nc(N3CCc4ccccc43)c3cc[nH]c3n1)N(C(=O)CN(C)C)CC2 | -4.34% | -0.95% | 0.98% | 17.6% | 19.3% | 18.2% | 57.1%
17 | N#Cc1c(NC(=O)c2cccc3ccccc23)sc2c1CCCC2 | 3.48% | 2.64% | 1.05% | 1.35% | 2.73% | 1.99% | 3.65%
